# Experimental data reported in PubChem BioAssay (Tox21).
# Results filed as inconclusive are left out. A number with no mark means an inactive call. Active and inactive are the calls of the source. Calls follow the shape of the dose curve; as a rule, active = well fitted activation curve with a large enough effect in the repeat runs; inconclusive = weak or mixed curves; inactive = flat fitted curve, though single readings scatter.
# Experiment: A CellTox Green Cytotoxicity Assay to monitor cytotoxicity in HepG2 cells - 24 hour (AID 1224878); also: nearly all actives have a fitted effect of over 45% in size
# Details: CellTox Green fluorescence; series mostly up to 76.8 µM; cytotoxicity: at the top concentration
# Description: National Center for Advancing Translational Sciences [NCATS]
# NIH Chemical Genomics Center [NCGC]
# U.S. Environmental Protection Agency [EPA]
# National Institutes of Environmental Health Sciences [NIEHS]
# National Toxicology Program [NTP]
# Cell-based models are critical for drug discovery. Determining the natural cytotoxic effects resulting from test compounds is an essential research activity. A CellTox Green Cytotoxicity Assay to monitor cytotoxicity in real time of continues cell culture during 40 hours of the compound treatment was used to screen Tox21 10K library compounds in HepG2 cells. CellTox Green Cytotoxicity Assay is a nonlytic, homogeneous, biofluorescent method to measure cytotoxicity in cell culture after experimental manipulation. The assay system uses a proprietary asymmetric cyanine dye that is excluded from viable cells but preferentially stains the dead cell's DNA. […] Viable cells produce no appreciable increases in fluorescence. Therefore, the fluorescence signal produced by the binding interaction with dead cell DNA is proportional to cytotoxicity.
# The mixture of HepG2 cell suspension and reagents were dispensed at 600cells/6 ul/well in 1536-well tissue culture treated black solid bottom plates using a Multidrop dispenser. After the assay plates were incubated at a 37 C/5% CO2 incubator for 5 hours, 23 nL of compounds dissolved in DMSO, positive and negative controls was transferred to the assay plate by a pintool work station. The plates were incubated at 37 C for 40 hours. The fluorescence intensity were measured at 0h, 8h, 16h, 24h, 32h and 40h time points using ViewLux plate reader during compound treatment.
# % is scaled to controls: 0 for no effect and ±100 for the full control effect; potency is read from the fitted curve at half-maximal effect.
SMILES,cytotoxicity,Potency
CC(C)C(Nc1ccc(C(F)(F)F)cc1Cl)C(=O)OC(C#N)c1cccc(Oc2ccccc2)c1 (stereo not given),-2.4%,–
CCC(C)c1cccc(C(C)CC)c1O (stereo not given),–,19.5 µM (active)
Brc1ccc(Oc2ccc(Br)cc2Br)c(Br)c1,-5.9%,–
BrCC(Br)(Br)Br,8.13%,–
CC(=O)[O-].CC(=O)[O-].O.O.O.[Pb+2],0.0608%,–
C=CC(=C)C,-2%,–
Cc1ccn2nc(S(=O)(=O)Nc3c(F)cccc3F)nc2n1,-11.2%,–
O=S(=O)(O)F,-3.83%,–
CCCCc1ccccc1,0.545%,–
[O]=[Cr](=[O])([OH])[O][Cr](=[O])(=[O])[OH],15.4%,–
Clc1ccc(C(c2ccc(Cl)cc2)C(Cl)Cl)cc1,3.71%,–
C[C@H]1[C@H](c2ccc(Cl)cc2)SC(=O)N1C(=O)NC1CCCCC1,0.599%,–
CCCCC(CC)COC(=O)c1ccccc1C(=O)OCC(CC)CCCC (stereo not given),-30.9%,–
Cc1ccc2cc3c(ccc4ccccc43)c3c2c1CC3,0.466% [at 35.3 µM],–
CC(=O)[O-].CC(=O)[O-].CC(=O)[O-].[Cr+3],3.13%,–
[O-][Cl+3]([O-])([O-])O,-15.3%,–
C=C(C)C(=O)[O][Sn]([CH2]CCC)([CH2]CCC)[CH2]CCC,–,0.616 µM (active)
CN1[C@@H]2CC[C@H]1CC(O)C2 (stereo not given in full),-17%,–
CC(Cl)CCl (stereo not given),-0.0542%,–
COC(=O)/C=C(\C)OP(=O)(OC)OC,8.7%,–

SMILES,cytotoxicity,Potency
O=[N+]([O-])c1ccc(CCl)cc1,0.649%,–
Oc1ccc(Cl)c(Cl)c1,6.56%,–
CC(C)[C@@H](Nc1ccc(C(F)(F)F)cc1Cl)C(=O)OC(C#N)c1cccc(Oc2ccccc2)c1 (stereo not given in full),-3.16%,–
CCOP(=O)(Sc1ccccc1)Sc1ccccc1,-5.12%,–
COc1ccc(Cc2nccc3cc(OC)c(OC)cc23)cc1OC,16.6% [at 35.3 µM],–
CC(C)Br,-1.52%,–
CCN(CC)Cc1nccn1-c1ccc([N+](=O)[O-])cc1C(=O)c1ccccc1Cl,-0.334% [at 35.3 µM],–
CCCN,-0.445%,–
CC(C)NCC(O)c1ccccc1Cl (stereo not given),4.87% [at 35.3 µM],–
Nc1nc(N)c(N)c(N)n1,–,55.2 µM (active)
N#Cc1c[nH]cc1-c1cccc2c1OC(F)(F)O2,14%,–
CCOC(=O)Cc1ccccc1,2.22%,–
O=C(Cl)c1ccccc1F,-5.53%,–
CCOP(=S)(NC(C)C)Oc1ccccc1C(=O)OC(C)C (stereo not given),0.935%,–
CCC(OC(C)=O)C(CC(C)NC)(c1ccccc1)c1ccccc1 (stereo not given),–,55.4 µM (active)
CC(C)=CC1C(C(=O)OC(C#N)c2cccc(Oc3ccccc3)c2)C1(C)C (stereo not given),-14.8%,–
COP(=O)(OC)Oc1ccc([N+](=O)[O-])cc1,-8.73%,–
CCOP(=O)(OCC)Oc1nc(Cl)c(Cl)cc1Cl,2.9%,–
CCCCCCC[CH2][Sn]([Cl])([Cl])[CH2]CCCCCCC,-5.86%,–
C=CC(=O)[O][Sn]([CH2]CCC)([CH2]CCC)[CH2]CCC,–,0.692 µM (active)
